Values joined by “and” are separate entries in the source; they are usually repeats but may differ in a detail not shown here. Equal entries are not always repeated. Results filed as inconclusive are left out. Active and inactive are the calls of the source. Calls follow the shape of the dose curve; as a rule, active = well fitted activation curve with a large enough effect in the signal ratio (not every such curve was filed as active); inconclusive = small, poorly fitted or top-dose-only effect, or a change in a side signal; inactive = flat fitted curve, though single readings scatter; the % refers to the signal ratio.
assay: qHTS assay for small molecule activators of the p53 signaling pathway (AID 651743); settings: HCT-116 p53RE-bla, beta-lactamase FRET ratio, 16 h; activation: hits give high values; as to activation: series mostly up to about 92 µM; % of control where 0% means no effect
Excerpt: National Center for Advancing Translational Sciences [NCATS] NIH Chemical Genomics Center [NCGC] U.S. Environmental Protection Agency [EPA] National Institutes of Environmental Health Sciences [NIEHS] National Toxicology Program [NTP] Assay Overview: p53, a tumor suppressor protein, is activated following cellular insult, including DNA damage and other cellular stresses. The activation of p53 regulates cell fate by inducing DNA repair, cell cycle arrest, apoptosis, or cellular senescence. The activation of p53, therefore, is a good indicator of DNA damage and other cellular stresses. The CellSensor p53RE-bla HCT-116 cell line (Invitrogen) contains a stably integrated beta-lactamase reporter gene under control of the p53 response elements. The activation of the report gene under culture conditions can be detected by fluorescence intensity. This cell line can be used to screen chemicals in a 1536-well plate format and to identify agonists that activate p53 signaling pathway.
Assay Protocol Summary: The p53RE-bla cells were dispensed at 4,000 cells/5 ul/well in 1536-well black wall/clear bottom plates using a Multidrop dispenser. After the assay plates were incubated at a 37 C/5% CO2 incubator for 5 hours, 23 nL of compounds dissolved in DMSO, positive controls or DMSO only was transferred to the assay plate by a pin tool. The plates were incubated at 37 C for 16 hours. After 1 uL of LiveBLAzer B/G FRET substrate was added using a Flying Reagent Dispenser, the plates were incubated at room temperature for 2 hours, and fluorescence intensity was measured by an Envision plate reader.
Potency is read from the fitted curve at half-maximal effect.

Compound	activation	Potency
CC(C)(C)OOC(=O)c1ccccc1	-3.4% (inactive) and 2.14% (inactive)	
CN(C)N=O	-2.39% (inactive)	
ClCCBr	0.777% (inactive)	
S=c1[nH]c2ccccc2[nH]1	-4.45% (inactive)	
CCCCOCC1CO1 (stereo not given)	-1.31% (inactive)	
Cc1ccc(N)cc1N	-3.51% (inactive) and -0.675% (inactive)	
CN=C=O	-2.98% (inactive)	
Nc1ccccc1-c1ccccc1	-6.93% (inactive)	
Cc1cc(N=Nc2ccccc2C)ccc1N	-4.82% (inactive) and -5.43% (inactive)	
Brc1ccc(Oc2ccc(Br)cc2Br)c(Br)c1	2.43% (inactive)	
Oc1cc(Cl)c(Cl)c(Cl)c1		44.7 µM (active)
C=CCc1cc(OC)c2c(c1)OCO2	-0.222% (inactive)	
ClC(Br)Br	6.47% (inactive)	
S=C1NCCN1	-4.05% (inactive) and -5.02% (inactive)	
CCCCCCCCCCCOC(=O)c1ccccc1C(=O)OCCCCCCCCCCC	2.34% (inactive)	
O=Cc1ccc(Cl)cc1Cl	-1.2% (inactive)	
Cc1cccc(C)c1N	1.32% (inactive)	
O=C(Cl)c1ccccc1F	-0.282% (inactive)	
Oc1cccc(Cl)c1Cl	0.548% (inactive)	
Cc1cc(-c2ccc(N)c(C)c2)ccc1N	-1.87% (inactive) and -0.84% (inactive) and 2.36% (inactive)	

Compound	activation	Potency
CCN(CC)N=O	-1.39% (inactive)	
[O-][Cl+2]([O-])O	0.222% (inactive)	
COC(C)(C)C	-2.31% (inactive)	
CCSC(=O)N1CCCCCC1	-3.15% (inactive) and 2.49% (inactive)	
ClP(Cl)(Cl)(Cl)Cl	-1.29% (inactive)	
Nc1ccc(-c2ccc(N)cc2)cc1	-1.06% (inactive)	
C=CCOCC1CO1 (stereo not given)	-3.48% (inactive)	
CCC/C=N/O	2.09% (inactive)	
Clc1ccc(C(c2ccccc2Cl)C(Cl)(Cl)Cl)cc1 (stereo not given)	0.576% (inactive) and 10.5% (inactive)	
N#CCCCCC#N	-0.437% (inactive)	
ClCCOCOCCCl	-4.18% (inactive)	
N#C/C(N)=C(/N)C#N	1.55% (inactive)	
C=CCCl	-1.58% (inactive)	
Nc1ccc2ccccc2c1	0.265% (inactive)	
c1ccoc1	1.16% (inactive)	
ClCCCCl	-3.64% (inactive)	
c1ccc(N=NNc2ccccc2)cc1	-4.25% (inactive) and -0.499% (inactive)	
CC(Cl)(Cl)Cl	-0.56% (inactive) and -3.67% (inactive)	
COc1c(C(C)(C)C)cc([N+](=O)[O-])c(C)c1[N+](=O)[O-]	-1.58% (inactive)	
C/C=C/CC#N	-0.715% (inactive)	
